{"source": "PubChem BioAssay (EPA / NIEHS)", "note": "Results filed as inconclusive are left out. Some compounds were tested as several samples or in several runs, with calls that do not always agree. Active and inactive are the calls of the source. Rule for the calls: active = hit-call score of the fitted dose curve at least 0.9, where 1 is the maximum; inconclusive = response in the unintended direction; inactive = score below 0.9. Where a SMILES comes first, the peptide text is derived from it. [ ]: non-standard residue; d: D form. pGlu = O=C1CC[C@@H](C(=O)O)N1; Thz = O=C(O)[C@@H]1CSCN1", "data": [{"biological_target": "Cellular tumor antigen p53 (Homo sapiens) (UniProt P04637)", "sequence (P04637 whole entry, looked up, the tested form may be a part)": "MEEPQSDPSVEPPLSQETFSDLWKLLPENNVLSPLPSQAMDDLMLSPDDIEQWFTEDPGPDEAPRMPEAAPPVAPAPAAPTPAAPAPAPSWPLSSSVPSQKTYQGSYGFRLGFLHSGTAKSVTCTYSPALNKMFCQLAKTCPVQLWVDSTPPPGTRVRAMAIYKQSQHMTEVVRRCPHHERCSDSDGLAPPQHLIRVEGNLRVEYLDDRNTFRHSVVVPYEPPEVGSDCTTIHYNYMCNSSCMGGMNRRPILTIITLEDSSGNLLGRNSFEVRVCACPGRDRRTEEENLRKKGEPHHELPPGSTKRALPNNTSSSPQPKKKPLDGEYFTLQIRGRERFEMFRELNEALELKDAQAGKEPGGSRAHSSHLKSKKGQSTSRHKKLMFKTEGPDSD", "test": "TOX21_p53_BLA_p3_ratio: Tox21 HCT-116 p53 Agonism Beta-lactamase Assay, Ratio, Phase 3 (AID 2283596)", "source_text": "TOX21_p53_BLA_p3 is a cell-based, single-readout assay that uses HCT116, a human intestinal cell line, […] in a 1536-well plate.TOX21_p53_BLA_p3_ratio is an assay readout measuring reporter gene via receptor activity and designed using inducible reporter (beta lactamase induction) detected with GAL4 b-lactamase reporter gene. The signal is derived from the ratio of cleaved (ch2) to uncleaved (ch1) reporter gene substrate used as the measure of target activity.Data from the assay component TOX21_p53_BLA_p3_ratio was analyzed into 1 assay endpoint. This assay endpoint, TOX21_p53_BLA_p3_ratio, was analyzed in the positive analysis fitting direction relative to DMSO as the negative control and baseline of activity. Using a type of inducible reporter, gain-of-signal activity can be used to understand changes in the reporter gene as they relate to the gene TP53. Furthermore, this assay endpoint can be referred to as a primary readout, because this assay has produced multiple assay endpoints where this ratio serves a reporter gene function to understand target activity. To generalize the intended target to other relatable targets, this assay endpoint is annotated to the DNA binding intended target family, where the subfamily is tumor suppressor.\nThawing Method: Place 14 mL of pre-warmed thaw medium into a 15 mL of conical tub. Remove the vial of cells to be thawed from liquid nitrogen and thaw rapidly by placing at 37C in a water bath with gentle agitation for 1-2 minutes. Decontaminate the vial by wiping with 70% ethanol before opening in a biological safety cabinet. Transfer the vial contents drop-wise into 14 mL of thaw medium in a sterile 15-mL conical tub. Centrifuge cells at 900 rpm for 4 minutes and resuspend in thaw medium. Transfer contents to the T75 tissue culture flask containing Thaw Medium and place flask in a humidified 37C/5% CO2 incubator. Switch to growth medium at first passage.Propagation Method: Aspirate medium, rinse once in DPBS, add 0.25% Trypsin/EDTA and swirl to coat the cell evenly. Add an equal volume of Growth Medium to inactivate Trypsin after 2-3 minutes incubation at 37C. Centrifuge cells at 900 rpm for 4 minutes and resuspend in growth medium. Cell should be passage or fed at least twice a week.Assay Protocol: Harvest cells from culture in growth medium and resuspend in assay medium. 2.2 Dispense 4000 cells/5 uL/well into 1536-well black/clear bottom plates using a Multidrop dispenser. After the cells were incubated at 37C for 5 hours, 23 nL of compounds dissolved in DMSO were transferred to the assay plate by a PinTool resulting in a 217-fold dilution. Incubate the plates for 16 hours at 37C, 5% CO2. Add 1 uL of 6X LiveBLAzer FRET B/G (CCF4-AM) Substrate Mixture to each well using a BioRAPTR dispenser and incubate the plates at room temperature for 2 hours. Measure fluorescence intensity at 460 and 530 nm emission and 405 nm excitation by an Envision detector. Data is expressed as the ratio of 460nm/530nm emissions. Add 4 uL of Cell-titer Glo to each well using BioRAPTR and incubate the plates at room temperature for 2 hours. Measure fluorescence intensity by a VewLux plate reader.", "values": [{"molecule": "CN(C)CCC(c1ccccc1)c1ccccn1", "note": "(stereo not given)", "outcome": "inactive"}, {"molecule": "OCc1ccccc1O", "outcome": "inactive"}, {"molecule": "CN(C(=O)CCCOc1ccc2[nH]c(=O)ccc2c1)C1CCCCC1", "outcome": "inactive"}, {"molecule": "O=C(O)CCCC/C=C(\\c1ccccc1)c1cccnc1", "outcome": "inactive"}, {"molecule": "Nc1ccncc1N", "outcome": "inactive"}, {"molecule": "CCC(CC)(CC(=O)Nc1cccc(/C=C/c2nc(C3CCC3)cs2)c1)C(=O)O", "outcome": "inactive"}, {"molecule": "N#CC1(O)CCCCC1", "outcome": "inactive"}, {"molecule": "COC(=O)[C@H]1[C@H]2C[C@@H]3c4[nH]c5ccccc5c4CCN3C[C@H]2C[C@@H](OC(=O)c2cc(OC)c(OC)c(OC)c2)[C@@H]1OC", "outcome": "inactive"}, {"molecule": "CCN(Cc1cccc(S(=O)(=O)O)c1)c1ccccc1", "outcome": "inactive"}, {"molecule": "C=C1CC[C@@H]2[C@](C)(CO)[C@H](O)CC[C@@]2(C)[C@@H]1C/C=C1/C(=O)OC[C@H]1O", "outcome": "inactive"}, {"molecule": "CCCC(C)c1ccccc1O", "note": "(stereo not given)", "outcome": "inactive"}, {"molecule": "CC(=O)Oc1ccc(C(=C2CCCCC2)c2ccc(OC(C)=O)cc2)cc1", "outcome": "inactive"}, {"molecule": "O=C(CCCCCCC(=O)Nc1ccccc1)NO", "AC50": "0.874 µM (active)", "outcome": "inactive"}, {"molecule": "CN(C)CCCN1c2ccccc2C(C)(C)c2ccccc21", "outcome": "inactive"}, {"molecule": "CCN(CC)C(=O)N1CCN(C)CC1", "outcome": "inactive"}, {"molecule": "Cc1cc(O)c(C(C)C)cc1Cl", "outcome": "inactive"}, {"molecule": "O=C1CC[C@@H](C(=O)N2CSC[C@H]2C(=O)O)N1", "note": "([pGlu]-[Thz]-OH)", "outcome": "inactive"}, {"molecule": "O=S(O)CNc1ccc(S(=O)(=O)c2ccc(NCS(=O)O)cc2)cc1", "outcome": "inactive"}, {"molecule": "Nc1nc2[nH]cc(CCc3ccc(C(=O)N[C@@H](CCC(=O)O)C(=O)O)cc3)c2c(=O)[nH]1", "outcome": "inactive"}, {"molecule": "CCCCCCCCCCCCCCCCC(C(=O)O)C(O)(CC(=O)O)C(=O)O", "note": "(stereo not given)", "AC50": "41.2 µM (active)"}, {"molecule": "COc1cc(NC(C)CCCN)c2ncccc2c1", "note": "(stereo not given)", "outcome": "inactive"}, {"molecule": "CCNC(=O)N1CCN(CCCC(c2ccc(F)cc2)c2ccc(F)cc2)CC1", "outcome": "inactive"}, {"molecule": "COc1cccc2c1C(=O)c1c(O)c3c(c(O)c1C2=O)C[C@@](O)(C(=O)CO)C[C@@H]3O[C@H]1C[C@H](N)[C@H](O[C@@H]2CCCCO2)[C@H](C)O1", "AC50": "7.49 µM (active)"}, {"molecule": "CC=CC1=C(C(=O)O)N2C(=O)[C@@H](NC(=O)[C@H](N)c3ccc(O)cc3)[C@H]2SC1", "outcome": "inactive"}, {"molecule": "C[C@H](CCC(=O)O)[C@H]1CC[C@H]2[C@@H]3CC[C@@H]4C[C@H](O)CC[C@]4(C)[C@H]3C[C@H](O)[C@]12C", "AC50": "87.3 µM (active)", "outcome": "inactive"}, {"molecule": "Cc1cc(C(C)(C)C)c(O)c(C)c1Cn1c(=O)n(Cc2c(C)cc(C(C)(C)C)c(O)c2C)c(=O)n(Cc2c(C)cc(C(C)(C)C)c(O)c2C)c1=O", "AC50": "56.3 µM (active)"}, {"molecule": "Cc1cc(Nc2ccc(O)cc2)ccc1N", "AC50": "41.2 µM (active)"}, {"molecule": "NCCc1cnc[nH]1", "outcome": "inactive"}, {"molecule": "CN1CCN(c2cc3c(nn2)Oc2ccccc2N3C)CC1", "outcome": "inactive"}, {"molecule": "CC(=O)CC(=O)c1ccccc1", "outcome": "inactive"}, {"molecule": "COc1cc2c(cc1OC)-c1cc(=Nc3c(C)cc(C)cc3C)n(C)c(=O)n1CC2", "AC50": "36.7 µM (active)"}, {"molecule": "Cc1cc(C(C)(C)C)c(O)c(C)c1CC1=NCCN1", "outcome": "inactive"}, {"molecule": "Cc1ccccc1OCC1CO1", "note": "(stereo not given)", "outcome": "inactive"}, {"molecule": "CC(=O)CC(C)=O", "outcome": "inactive"}, {"molecule": "CC(C)(C)S", "outcome": "inactive"}, {"molecule": "CC=C1[C@H]2C=C(C)C[C@]1(N)c1ccc(=O)[nH]c1C2", "outcome": "inactive"}, {"molecule": "CC(C)CC(=O)C1C(=O)c2ccccc2C1=O", "outcome": "inactive"}, {"molecule": "CCCC1([C@H](O)C/C=C/[C@H]2[C@H](O)CC(=O)[C@@H]2CCCCCCC(=O)OC)CCC1", "outcome": "inactive"}]}]}
